Measured values: PubChem BioAssay (NCATS)
Unmarked numbers belong to inactive results. Records with an inconclusive call do not appear. The source made the active and inactive calls. The call rests on the fitted dose curve; in most records, active means well fitted curve in the direction sought with a large enough effect; inconclusive means small, poorly fitted or top-dose-only effect, or another doubt; inactive means no such curve, though single readings can be large; an effect the other way counts as inactive or inconclusive.

target: Guanine nucleotide-binding protein G(i) subunit alpha-1 (Homo sapiens) (UniProt P63096); experiment: qHTS Assay for Inhibitors of RGS12 GoLoco Motif Activity (Green Fluorophore) (AID 879); conditions: Galphai1/FITC-RGS12 GoLoco peptide, fluorescence polarization; series mostly up to 57.1 µM; activity, negative = inhibition: at the top concentration;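 further: 0% = labeled peptide with Gαi1 and full inhibition = labeled peptide alone without protein; negative values mean loss of peptide binding seen as reduced polarization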
Procedure, shortened: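 Fluorescence polarization assay: 50 nM Gαi1 with 10 nM FITC-labeled RGS12 GoLoco peptide in 10 mM Tris pH 7.5, 150 mM NaCl, 0.1 mM GDP, 0.05% NP40, 10 min at room temperature with compound.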

Chain of Guanine nucleotide-binding protein G(i) subunit alpha-1 (Homo sapiens) (P63096 whole entry, looked up): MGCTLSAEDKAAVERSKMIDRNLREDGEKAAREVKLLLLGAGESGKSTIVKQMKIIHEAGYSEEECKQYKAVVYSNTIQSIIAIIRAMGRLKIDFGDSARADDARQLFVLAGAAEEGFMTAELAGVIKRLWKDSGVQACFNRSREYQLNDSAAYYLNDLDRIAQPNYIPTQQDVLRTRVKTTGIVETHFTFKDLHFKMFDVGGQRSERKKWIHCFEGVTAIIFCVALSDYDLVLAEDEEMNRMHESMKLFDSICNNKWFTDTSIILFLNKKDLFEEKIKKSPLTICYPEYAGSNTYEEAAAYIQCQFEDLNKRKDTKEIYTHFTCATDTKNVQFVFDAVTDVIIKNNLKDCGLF

Row | SMILES | activity, negative = inhibition [%]
1 | C[C@]12CCC(=O)C=C1CC[C@@H]1[C@@H]2[C@@H](O)C[C@@]2(C)[C@H]1CC[C@]2(O)C(=O)CO | -20.3
2 | CC(C)NCC(O)COc1ccc(COCCOC(C)C)cc1 (centres undefined) | 7.69
3 | Clc1cccc(Cl)c1NC1=NCCN1 | -13.2
4 | Nc1ccc(S(=O)(=O)Nc2ccnn2-c2ccccc2)cc1 | -20.9
5 | CCOC(=O)N1CCC(=C2c3ccc(Cl)cc3CCc3cccnc32)CC1 | -4.6
6 | Cc1ccc(N(CC2=NCCN2)c2cccc(O)c2)cc1 | 4.29
7 | CCCCNc1cc(C(=O)O)cc(S(N)(=O)=O)c1Oc1ccccc1 | 2.54
8 | NNCCc1ccccc1 | -2.35
9 | Nc1nc2c(ncn2COCCO)c(=O)[nH]1 | -13.2
10 | OC(CN1CCC(Cc2ccc(F)cc2)CC1)c1ccc(Cl)cc1 (centres undefined) | -10
11 | O=C1CCc2cc(OCCCCc3nnnn3C3CCCCC3)ccc2N1 | -11.8
12 | Cc1oncc1C(=O)Nc1ccc(C(F)(F)F)cc1 | -13.8
13 | Cc1cnc(NC(=O)C2=C(O)c3ccccc3S(=O)(=O)N2C)s1 | -18.3
14 | O=c1n(CCCN2CCN(c3cccc(Cl)c3)CC2)nc2ccccn12 | -13.2

target: Cytochrome P450 3A4 (Homo sapiens) (UniProt P08684); experiment: qHTS Assay for Inhibitors and Substrates of Cytochrome P450 3A4 (AID 884); conditions: recombinant CYP3A4, Luciferin-PPXE luminescence; series mostly up to 57.1 µM; activity change, negative = inhibition: at the top concentration; further: on the % scale 0 is the no-effect control and ±100 the full control effect; nearly all actives have a fitted effect of over 50% in size
Procedure, shortened: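 20 nM human CYP3A4 with 25 uM Luciferin-PPXE (at KM) in 200 mM KPO4, preincubated 10 min with compound; NADPH regeneration started a 60 min RT reaction. Luciferin detected by luminescence, normalized to 57 uM ketoconazole as full inhibition.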

Chain of Cytochrome P450 3A4 (Homo sapiens) (P08684 whole entry, looked up): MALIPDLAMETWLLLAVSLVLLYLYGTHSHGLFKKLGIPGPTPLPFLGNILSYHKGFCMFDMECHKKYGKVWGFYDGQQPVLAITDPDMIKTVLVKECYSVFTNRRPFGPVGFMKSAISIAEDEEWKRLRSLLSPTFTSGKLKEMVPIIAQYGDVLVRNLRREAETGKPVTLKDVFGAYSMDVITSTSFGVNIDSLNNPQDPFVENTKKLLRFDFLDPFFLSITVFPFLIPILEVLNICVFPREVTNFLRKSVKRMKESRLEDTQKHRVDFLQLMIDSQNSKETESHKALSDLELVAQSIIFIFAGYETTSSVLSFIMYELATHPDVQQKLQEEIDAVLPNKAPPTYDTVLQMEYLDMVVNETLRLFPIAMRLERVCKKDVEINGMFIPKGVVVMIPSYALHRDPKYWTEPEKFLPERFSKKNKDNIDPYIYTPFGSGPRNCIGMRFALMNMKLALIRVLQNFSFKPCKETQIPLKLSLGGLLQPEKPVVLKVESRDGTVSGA

Row | SMILES | activity change, negative = inhibition [%]
15 | CC(C)NCC(O)COc1ccc(COCCOC(C)C)cc1 (centres undefined) | -2.74
16 | CC(C[N+](C)(C)C)OC(N)=O (centres undefined) | -3.34
17 | CCN(CC)CCCC(C)Nc1nc(C)cc(Nc2ccc3nc(C)cc(N)c3c2)n1 (centres undefined) | -16.4
18 | Nc1nc2c(ncn2COCCO)c(=O)[nH]1 | -1.73
19 | CCn1cc(C(=O)O)c(=O)c2cc(F)c(N3CCNC(C)C3)c(F)c21 (centres undefined) | -1.03
20 | OC(CN1CCC(Cc2ccc(F)cc2)CC1)c1ccc(Cl)cc1 (centres undefined) | 58.5
21 | O=c1n(CCCN2CCN(c3cccc(Cl)c3)CC2)nc2ccccn12 | -18.7

target: Cytochrome P450 3A4 (Homo sapiens) (UniProt P08684); experiment: qHTS Assay for Activators of Cytochrome P450 3A4 (AID 885); conditions: recombinant CYP3A4, Luciferin-PPXE luminescence, 60 min; series mostly up to 57.1 µM; activity change, positive = activation: at the top concentration; further: nearly all actives have a fitted effect of over 65% in size
Procedure, shortened: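 20nM CYP3A4 + 25uM Luciferin-PPXE (=KM), 200mM KPO4; cpd 10 min RT; NADPH regen, 60 min RT; stop w/ detection buffer, 20 min; luminescence. Normalized to 57 uM ketoconazole.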

Row | SMILES | activity change, positive = activation | outcome
22 | C[C@]12CCC(=O)C=C1CC[C@@H]1[C@@H]2[C@@H](O)C[C@@]2(C)[C@H]1CC[C@]2(O)C(=O)CO | -33.2% | 
23 | CCc1ccc(CCOc2ccc(CC3SC(=O)NC3=O)cc2)nc1 (centres undefined) | -67.3% | 
24 | Nc1ccc(S(=O)(=O)Nc2ccnn2-c2ccccc2)cc1 |  | inactive
25 | NNCCc1ccccc1 |  | inactive
26 | COc1ccc2nc(S(=O)Cc3ncc(C)c(OC)c3C)[nH]c2c1 (centres undefined) | -83.1% [at 25.6 µM] | 
27 | O=C1CCc2cc(OCCCCc3nnnn3C3CCCCC3)ccc2N1 | -52.9% | 
28 | Cc1oncc1C(=O)Nc1ccc(C(F)(F)F)cc1 | -70.3% | 
29 | NC(=O)c1ccc(-c2nc(-c3ccc4c(c3)OCO4)c(-c3ccccn3)[nH]2)cc1 | -117% | 
